Assay outcomes: PubChem, several laboratories
HIF-2a inh = blocks HIF-2a reporter activity. 360,000 compounds, 0.72% hits. 786-0 RCC cells HIF-2a reporter, luciferase luminescence, overnight. inhibition, % at 18.8 µM;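 active = inhibition of the luminescence signal of 40% or more relative to plate controls, in a single-dose primary screen at 18.75 µM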
KKLEB cytotox = reduces viability of KKLEB cystic fibrosis airway cells; KKLEB CF airway cells viability, ATPlite luminescence, overnight; hits give low values; cells stimulated with P. aeruginosa culture filtrate; activity change (cytotoxicity), % at 5 µM; 360,000 compounds, 0.36% hits; AID 602141;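 active = corrected activity change at or below -50% at 5 µM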
CF NFkB inh = cystic fibrosis NF-kB activation inhibition | inhibition, % at 5 µM | 360,000 compounds, 0.86% hits | KKLEB NF-kB-GFP reporter, PAF-induced, GFP fluorescence overnight;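 active = at least 50% inhibition at 5 µM, scaled per plate between neutral and stimulator controls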;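 note: PAF is a Pseudomonas aeruginosa culture filtrate used as stimulus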
ABHD5 PLIN5 PPI = ABHD5-PLIN5 protein interaction inhibition. inhibition, % at 4 µM. Q00G26+Q8WTS1. 360,000 compounds, 0.78% hits. Split G. princeps luciferase complementation, luminescence, 4 h;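 active = inhibition above the mean inhibition across every tested compound plus 3 SD, cut at about 22% in these data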
Target sequence (Q00G26 whole entry, looked up): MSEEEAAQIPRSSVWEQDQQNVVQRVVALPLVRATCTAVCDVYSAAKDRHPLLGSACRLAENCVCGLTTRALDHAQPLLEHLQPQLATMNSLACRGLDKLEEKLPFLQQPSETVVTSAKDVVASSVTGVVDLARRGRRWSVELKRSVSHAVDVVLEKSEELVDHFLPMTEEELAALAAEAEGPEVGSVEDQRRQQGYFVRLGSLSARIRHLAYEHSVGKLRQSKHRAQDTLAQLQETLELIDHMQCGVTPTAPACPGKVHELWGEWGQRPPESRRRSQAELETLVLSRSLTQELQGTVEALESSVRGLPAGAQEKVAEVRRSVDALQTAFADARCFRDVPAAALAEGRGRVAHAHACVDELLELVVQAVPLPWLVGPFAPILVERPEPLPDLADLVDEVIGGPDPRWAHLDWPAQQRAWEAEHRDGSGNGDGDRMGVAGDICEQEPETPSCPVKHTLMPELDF
Target sequence (Q8WTS1 whole entry, looked up): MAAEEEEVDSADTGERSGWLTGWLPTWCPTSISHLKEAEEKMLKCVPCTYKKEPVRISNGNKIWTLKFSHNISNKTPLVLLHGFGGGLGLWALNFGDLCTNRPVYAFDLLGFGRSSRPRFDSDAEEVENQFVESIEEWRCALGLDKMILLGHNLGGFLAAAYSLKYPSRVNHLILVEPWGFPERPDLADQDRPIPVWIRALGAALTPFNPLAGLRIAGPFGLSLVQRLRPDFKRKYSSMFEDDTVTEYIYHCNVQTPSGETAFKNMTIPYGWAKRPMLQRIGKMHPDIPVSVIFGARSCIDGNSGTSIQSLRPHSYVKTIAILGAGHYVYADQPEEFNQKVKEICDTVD
Mdm2 MdmX PPI = inhibitors of human Mdm2/MdmX interaction; SaOS-2 split-luciferase Mdm2/MdmX complementation, luminescence; inhibition, % at 8 µM; 330,000 compounds, 3% hits;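 active = inhibition of at least 50% at 8 µM in the primary screen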
Peg3 prom inh = inhibitors of Peg3 promoter; HeLa PEG-Prom luciferase reporter, luminescence, overnight; inhibition, % at 20 µM; 360,000 compounds, 1.7% hits;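 active = inhibition of at least 50% at 20 µM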
Mdm2-MdmX conf = confirmation of human Mdm2/MdmX interaction inhibitors; 10,000 compounds, 55% hits; Mdm2-MdmX binding, luminescent assay; inhibition, % at 8 µM; shares compounds with Mdm2 MdmX PPI; AID 489028; in the data active = inhibition above about 40%
FLuc counter = counter-screen for Mdm2/MdmX inhibitors: full-length luciferase | shares compounds with Mdm2 MdmX PPI | SaOS-2 full-length luciferase counterscreen, luminescence | inhibition, % at 8 µM | 6,200 compounds, 77% hits;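 active = mean inhibition at 8 µM reaching about 37%, which flags the compound as non-specific, limit read from the data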;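 note: p53-null SaOS-2 cells with luciferase driven by a doxycycline-inducible promoter; compound on cells about two nights before reading with doxycycline added after day one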
Of the large screens only hits and unclear results are named; the others gave an inactive call (follow-up assays come after a bar, where shown). An excerpt weighted towards active compounds, which were near 4.6% of everything screened.

CCC(=O)c1ccc(OCC(=O)OCC(=O)NCC2CCCO2)cc1 (configuration not stated)	none
CN(C(=O)COC(=O)c1ccc(S(=O)(=O)N2CCCCCC2)cc1)c1ccccc1	none (no result: Mdm2 MdmX PPI)
COc1ccc(-c2cc3ccccc3oc2=O)cc1NC(=O)c1ccc(Br)o1	Mdm2 MdmX PPI 59 | Mdm2-MdmX conf inactive | FLuc counter inactive
COc1ccc2c(c1)CC/C2=N\OC(=O)c1cccc(C)c1	Mdm2 MdmX PPI 97 | Mdm2-MdmX conf 55 | FLuc counter inactive
O=C(CS(=O)(=O)c1ccccc1)Nc1nccs1	none
N/C(=N/OC(=O)c1cccc([N+](=O)[O-])c1)c1cccc([N+](=O)[O-])c1	none
CCCSc1nnc(NC(=O)Nc2ccc(F)cc2)s1	Mdm2 MdmX PPI 95 | Mdm2-MdmX conf 85 | FLuc counter inactive
N#Cc1ccc(NC(=O)CN2C(=O)NC3(CCCC3)C2=O)cc1	none
Cc1ccc(Nc2nc(N3CCOCC3)c3ccccc3n2)cc1	none
N#C/C(=C\c1ccc(N2CCOCC2)o1)C(=O)NCC1CCCO1 (configuration not stated)	none
CCCc1sc(N/N=C/c2ccccn2)nc1-c1ccc(F)cc1	KKLEB cytotox -51, Mdm2 MdmX PPI 69 | Mdm2-MdmX conf inactive | FLuc counter 45
CC(C)[C@@H]1CC2=C(C(=O)OC(C)(C)O2)[C@H](CCc2ccccc2)O1	none (no result: KKLEB cytotox, CF NFkB inh, Mdm2 MdmX PPI, Peg3 prom inh)
N/C(=N\OC(=O)CC(c1ccccc1)c1ccccc1)c1cccnc1	Mdm2 MdmX PPI 88 | Mdm2-MdmX conf 64 | FLuc counter 100
CCc1ccc(NC2=CC(=O)C(=O)c3ccccc32)cc1	KKLEB cytotox -91, CF NFkB inh 96, Mdm2 MdmX PPI 70 | Mdm2-MdmX conf 65 | FLuc counter 85
COc1ccc(CN2CCNC(=O)C2CC(=O)N(C)CC2CCOCC2)cc1C (configuration not stated)	none
Cc1ccc2oc(=O)c3cc(C(=O)NCCCN4CC(C)CC(C)C4)sc3c2c1 (configuration not stated)	Mdm2 MdmX PPI 50.4 | Mdm2-MdmX conf inactive
COc1ccc(S(=O)(=O)N2CCCOC2CNC(=O)C(=O)NCCc2ccco2)cc1C (configuration not stated)	Mdm2 MdmX PPI 53 | Mdm2-MdmX conf 60 | FLuc counter 61
O=C(N/N=C/c1ccc(O)cc1O)c1ccc(NC(=O)C2CCCCC2)cc1	Mdm2 MdmX PPI 68, Peg3 prom inh 62 | Mdm2-MdmX conf 54 | FLuc counter 38
CCCCc1ccc(NC(=S)NCc2cccc(OC)c2)cc1	none
O=C(CCCN1C(=O)/C(=C/c2ccccc2OC(F)F)SC1=S)Nc1cccnc1	Mdm2 MdmX PPI 85 | Mdm2-MdmX conf 59 | FLuc counter inactive
CC(=O)Nc1ccc(NC(=O)COC(=O)Cn2cnc3ccccc32)cc1	none
CC(C)(C)C(=O)O/N=C(\N)c1c(Cl)cccc1Cl	Mdm2 MdmX PPI 53.6 | Mdm2-MdmX conf inactive
CC(C)Cc1nnc(NC(=O)CCC(=O)NCc2ccccc2Cl)s1	none
CCOc1ccc(N(CC(=O)Nc2ccccc2OCC)S(=O)(=O)c2c(C)noc2C)cc1	Mdm2 MdmX PPI 65 | Mdm2-MdmX conf 62 | FLuc counter 90
COc1ccc(C2c3ccc4ccccc4c3Oc3ncn(CCN4CCOCC4)c(=N)c32)cc1OC (configuration not stated)	Mdm2 MdmX PPI 69 | Mdm2-MdmX conf 47 | FLuc counter 67
O=C(N/N=C/c1ccccc1O)C1CC(=O)N(c2ccc(Cl)cc2)C1 (configuration not stated)	Mdm2 MdmX PPI 76 | Mdm2-MdmX conf 59 | FLuc counter 37
COc1ccc(-c2cn[nH]c2-c2ccc(OCc3ccc([N+](=O)[O-])cc3)cc2O)cc1OC	none
Cc1cccc(C)c1Nc1ncnc(N)c1[N+](=O)[O-]	none
COc1ccc(-c2c(C#N)c(N)nc3c2CCc2ccccc2-3)cc1OC	Mdm2 MdmX PPI 89.0 (no result: HIF-2a inh, KKLEB cytotox, CF NFkB inh, ABHD5 PLIN5 PPI, Peg3 prom inh) | Mdm2-MdmX conf 85.1 | FLuc counter 50.1
CCN(CCCNC(=O)COc1cc(=O)n(CC)c2ccccc12)Cc1ccccc1	Mdm2 MdmX PPI 59 | Mdm2-MdmX conf 46 | FLuc counter 93
c1cc(Nc2cccc3nccnc23)c2nccnc2c1	Mdm2 MdmX PPI 61.4 | Mdm2-MdmX conf 52.2 | FLuc counter 89.8
O=C1C=C(Nc2cccc3cccnc23)c2ccccc2C1=O	Mdm2 MdmX PPI 63 | Mdm2-MdmX conf 57 | FLuc counter 70
COc1ccc(-c2nc(CN3CCC(C(=O)NC4CCN(Cc5ccccc5)CC4)CC3)c(C)o2)cc1OC	Mdm2 MdmX PPI 80 | Mdm2-MdmX conf 49 | FLuc counter 55
O=C1NC[C@H](CCCCN2CCN(CCC3CCCCC3)C(=O)C2=O)N(CCc2ccc(O)cc2)C1=O	none (no result: KKLEB cytotox, CF NFkB inh, Mdm2 MdmX PPI, Peg3 prom inh)
Cc1cccc([C@@H]2[C@@H]3C(=O)N(Cc4ccccc4)C(=O)[C@@H]3[C@]3(C)C(=O)N(c4ccc(C(F)(F)F)cc4)C(=O)N23)c1	Mdm2 MdmX PPI 84 | Mdm2-MdmX conf 74 | FLuc counter inactive
COc1cc(CCC(N)c2cccc(O)c2)cc(OC)c1OC (configuration not stated)	none (no result: Mdm2 MdmX PPI)
CC(C)(C)c1ccc(OCCCC(=O)NNC(=O)c2ccccc2O)cc1	Mdm2 MdmX PPI 58 | Mdm2-MdmX conf 66 | FLuc counter 45
COC(=O)C[C@H]1C=C[C@@H](NC(=O)NC2CCCCC2)[C@@H](CO)O1	none (no result: KKLEB cytotox, CF NFkB inh, Mdm2 MdmX PPI, Peg3 prom inh)
COc1cc(NC(=O)CSc2ccc(-c3ccccn3)nn2)cc(OC)c1	Mdm2 MdmX PPI 65 | Mdm2-MdmX conf 59 | FLuc counter 57
O=C(Nc1ccc(Cl)c([N+](=O)[O-])c1)C(Sc1ccccc1)c1ccccc1 (configuration not stated)	Mdm2 MdmX PPI 88.2, Peg3 prom inh 52.9 | Mdm2-MdmX conf 82.2 | FLuc counter inactive
CC1CCCC(C)N1CCCNC(=O)c1ccc2c(c1)NC(=O)c1ccccc1S2 (configuration not stated)	none
Cc1cccc(C)c1NC(=O)C1c2ccccc2OCC(=O)N1CCCN1CCOCC1 (configuration not stated)	none (no result: KKLEB cytotox, CF NFkB inh, Mdm2 MdmX PPI, Peg3 prom inh)
O=C(CCCN1C(=O)/C(=C\c2cccs2)SC1=S)Nc1cccnc1	Mdm2 MdmX PPI 78 | Mdm2-MdmX conf 80 | FLuc counter inactive
N=C1S/C(=C\c2cccc3ccccc23)C(=O)N1c1ccc(F)cc1	Mdm2 MdmX PPI 56 | Mdm2-MdmX conf 49 | FLuc counter 62
CCn1c(=O)n(CC)c2cc(N3CCCC3)c(NC(=O)c3cc(Br)ccc3OC)cc21	Mdm2 MdmX PPI 75.2 (no result: HIF-2a inh, KKLEB cytotox, CF NFkB inh, ABHD5 PLIN5 PPI, Peg3 prom inh) | Mdm2-MdmX conf inactive
Cc1cc(Nc2cccc([N+](=O)[O-])c2)n2c(nc3ccccc32)c1C#N	Mdm2 MdmX PPI 98.0 | Mdm2-MdmX conf 90.8 | FLuc counter inactive
CCOc1ccc(-c2c(C(=O)N/N=C/c3ccc(O)cc3)nnn2-c2nonc2N)cc1	none
CC(C)C[C@H]1CN=C(Nc2ccccc2)N1CCc1cccc(F)c1	Mdm2 MdmX PPI 58 | Mdm2-MdmX conf inactive
